Test: reversal of MRP1-mediated doxorubicin resistance, pilot screen, H69AR cells, doxorubicin co-treatment (AID 601)
Settings: H69AR cells, CellTiter-Glo, 72 h; compound alone cytotoxicity; at 10 µM

| Compound | viability [%] |
| --- | --- |
| O=c1c2ccccc2c(C=Nc2ccc(Cl)cn2)c(O)n1-c1cc(Cl)ccc1N1CCOCC1 | 89.1 |
| CCSC1=C(C#N)C(c2cccc(OC)c2)CC(=O)N1 (stereo not given) | 101 |
| COc1ccc(S(=O)(=O)N2CCC(C(=O)NCc3ccco3)CC2)cc1 | 86.6 |
| CS(=O)(=O)N1CCN(C(=O)c2ccc(-c3ccccc3)cc2)CC1 | 96.1 |
| COc1ccc(-c2noc(C3CCCN(C(=O)CCc4ccccc4)C3)n2)cc1 (stereo not given) | 84.3 |
| CN(C)c1cccc(N=C2C=C(N3CCOCC3)CC(C)(C)C2)c1 | 91.8 |
| CCN(c1ccccc1)S(=O)(=O)c1ccc(F)cc1C | 90.4 |
| CCC(C)c1ccc(NC(=O)C2CC2)cc1 (stereo not given) | 90.3 |
| Cn1c(SCc2c(F)cccc2Cl)nnc1-c1cccs1 | 87.9 |
| CCOC(=O)C1CCN(S(=O)(=O)c2cccc(-c3csc(C)n3)c2)CC1 | 90.4 |
| Cc1nnc(SCC(=O)N2CCC(C(N)=O)CC2)s1 | 91.2 |
| O=C(NCC(=O)N(CCc1ccccc1)C(C(=O)NC1CCCC1)c1cccnc1)c1ccco1 (stereo not given) | 99.8 |
| c1ccc2c3nnc4n(c-3nc2c1)CCCS4 | 104 |
| CCCSC1=C(C#N)C(c2ccccc2OCC)CC(=O)N1 (stereo not given) | 90.1 |
| CC(C)Cc1nnc(NC(=O)CCC(=O)N2CCOCC2)s1 | 96.2 |
| CSC1CCCCC1(O)CSc1nc2c(cc1C#N)CCCC2 (stereo not given) | 92.6 |
| CCOC(=O)C1CCCN(S(=O)(=O)c2cccs2)C1 (stereo not given) | 109 |
| C=CCn1c(Cc2csc(N)n2)nnc1SCC(=O)OCC | 91.9 |
| Cc1cc(C)n(Cc2nc3ccccc3n2C)n1 | 99 |
| CC(O)CN(Cc1cccc(Cl)c1)CC(C)O (stereo not given) | 99.4 |

| Compound | viability [%] |
| --- | --- |
| CCCCn1c(NC(=O)CC)c(C#N)c2nc3ccccc3nc21 | 81.9 |
| CCC(=O)c1ccc(OCC(=O)N2CCc3cc(OC)c(OC)cc3C2)cc1 | 82.9 |
| Cn1c(-c2ccc(F)cc2)cnc1NCc1ccccc1 | 66.2 |
| C=CCn1c(SCC(=O)NCC2CCCO2)nnc1C1CCCCC1 (stereo not given) | 97.5 |
| COc1ccccc1-c1nc(C(F)(F)F)c(OC)o1 | 91.9 |
| CCOc1ccc(C(=O)Cc2ccc3oc(C(=O)O)cc3c2)c(O)c1 | 98.8 |
| COc1cccc(C(=O)Nc2cc(NC(=O)c3ccco3)ccc2OC)c1 | 80.6 |
| Cc1c(Cc2ccccc2)sc(N)c1C(N)=O | 93.5 |
| COC(=O)c1cc(-c2c(C)nn(-c3ccccc3)c2C)n[nH]1 | 101 |
| O=C1CN(c2ccccc2F)C(=O)CN1c1ccccc1F | 102 |
| CC(C)c1nnc(NC(=O)CCC(=O)NCc2ccc3c(c2)OCO3)s1 | 97.7 |
| COC(=O)c1c(N)sc(C(=O)N2CCOCC2)c1C | 97.7 |
| COC(=O)c1ccc(C2CC(=O)Nc3cc(OC)c(OC)c(OC)c32)cc1 (stereo not given) | 89.4 |
| CC(C)c1ccc(NC(=O)C2CC(=O)N(C(C)C)C2)cc1 (stereo not given) | 90.8 |
| O=C(Nc1ccc(Cl)cc1)N1CCSCC1 | 107 |
| CCCSc1nnc(-c2ccccc2NC(=O)CC)c(=O)[nH]1 | 103 |
| CC1(C)CC(=O)C2=C(C1)Nc1nc(SCCN3CCOCC3)[nH]c(=O)c1C2c1cccs1 (stereo not given) | 89.9 |
| Cc1ccc(SCCC(=O)N(C)C)cc1 | 103 |
| COc1ccc(S(=O)(=O)N2CCN(Cc3ccc(Cl)cc3)CC2)cc1 | 97 |
| COc1cc(NC(=O)Cc2ccccc2OC)cc(OC)c1 | 95.7 |

Reference: PubChem BioAssay
